± gives the standard deviation of the averaged measurements. In all, about 25,000 sequences were measured (“ln(normalized median fluorescence intensity)”: median about 8.6, highest 2% from about 10 on). This excerpt belongs to a sample that is enriched for the highest values.

The subject of this assay is PfAP2-EXP AP2 domain (GST-tagged). In words: gcPBM binding intensity (ln(normalized median fluorescence intensity)); higher = stronger DNA binding. A digest of the protocol: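 Plasmodium falciparum DNA-binding domains carrying a GST tag were expressed in E. coli and applied for 1 h, at about 25 μg on average, to an Agilent 4 × 180k array. The array held primer-extended double-stranded 36-bp intergenic genomic probes together with negative controls, and binding took place in 1× PBS with 1% milk, 0.2 mg/ml BSA, 0.5% salmon testes DNA and 0.03% Triton X-100. An Alexa488 anti-GST antibody detected bound protein, and the array was scanned at 488 nm. Binding intensity is taken as the highest Masliner-normalised natural-log median intensity across replicate spots of either probe orientation.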
On to “ACATTTTTTTCATATCGTACATATTATAATATTTTC [XGTACX_site6524]”, for which the “gcPBM binding intensity (ln)” value was 8.9 ± 0.39.

“GTGAAATTATATTTTTGTACATATATTATATATTAT [XGTACX_site3387]”: the “gcPBM binding intensity (ln)” value is 8.52 ± 0.32.

Regarding “TATATATATAAGATTGTGCACATTAAAATGATAGAA [GTGCAC_site9621]”, the “gcPBM binding intensity (ln)” value is 9.265 ± 0.049.

As for “AGGCACGTGTTATATACACACATAATCAAATAAACT [CACACA_site7852]”, the “gcPBM binding intensity (ln)” value came to 8.76 ± 0.56.

For “ATATAATAATAAGGCACACAAATTAAAATATAAAAA [CACACA_site3710]”, the “gcPBM binding intensity (ln)” value was 8.79 ± 0.35.

With “GTATTTTTAAATGACACACACATATATATATATATA [CACACA_site1662]”, the “gcPBM binding intensity (ln)” value was 10.2 ± 0.5.

Regarding “GTAATATATACAAAATGTACAAAACAATAACATGAT [XGTACX_site8575]”, the “gcPBM binding intensity (ln)” value was determined as 8.8 ± 0.39.

As to “TATATATGTTAAAACGTGCACATATATATATATATA [GTGCAC_site9589]”, the “gcPBM binding intensity (ln)” value is 10.2 ± 0.21.

As to “GTTTGTATGTCCAAATGTACATATGATTTTATGAAA [XGTACX_site6595]”, the “gcPBM binding intensity (ln)” value turned out to be 8.72 ± 0.28.

In the case of “CTAAACCTTTTGAGCACACATATATATATATATATA [CACACA_site1782]”, the “gcPBM binding intensity (ln)” value turned out to be 10.4 ± 0.16.

“TAATTTTTTATATATTGTACAAATAATATATGATGT [XGTACX_site268]”: the “gcPBM binding intensity (ln)” value worked out at 8.46 ± 0.23.

For “TCCTTAAAAATCTAAAAAGAAAAAAACATATATTTT [GTGCAC_negctrl_site123]”, the “gcPBM binding intensity (ln)” value amounted to 8.04 ± 0.45.

For “ATAAAAAAATAAATTAGTACATATATATATATATAT [XGTACX_site6971]”, the “gcPBM binding intensity (ln)” value worked out at 10.1 ± 0.35.

Take “ATATTAAACAAACACACACACATATATATATATATA [CACACA_site3383]”: the “gcPBM binding intensity (ln)” value turned out to be 10.2 ± 0.26.

Consider “CATGATATATAAATATGTACATATATATATATATAT [XGTACX_site1760]”, for which the “gcPBM binding intensity (ln)” value was 10.2 ± 0.23.

For “GCTATAAATATAATCACACATAAATATATAATATAT [CACACA_site5144]”, the “gcPBM binding intensity (ln)” value is 8.23 ± 0.29.

Consider “TGAATAAATCAAAGCACACATACACCCACATATATA [CACACA_site286]”, for which the “gcPBM binding intensity (ln)” value was determined as 8.78 ± 0.49.

For “ATACATTCTAATACGTGTACATATATATATATATAT [XGTACX_site1881]”, the “gcPBM binding intensity (ln)” value turned out to be 10.2 ± 0.28.

As for “AAAACTTGTCAGAATGGACACACGAATTAAAGGCCT [CACACA_site1215]”, the “gcPBM binding intensity (ln)” value came out at 8.79 ± 0.52.

For “TTCTTCTGTTTTATTACACACCATTTTGTGTATACA [CACACA_site7059]”, the “gcPBM binding intensity (ln)” value amounted to 8.96 ± 0.35.

Consider “TATACAGATGGACACACACACATATATATATATATA [CACACA_site5272]”, for which the “gcPBM binding intensity (ln)” value is 10.2 ± 0.3.

“AACAATTATTGTAATGCATGCACTGAATATAGAAAG [TGCATGCA_site889]”: the “gcPBM binding intensity (ln)” value worked out at 10.3 ± 0.24.

In the case of “TTGAATAAATTGGAATAAATATAATAAAATAAGGAA [XGTACX_negctrl_site302]”, the “gcPBM binding intensity (ln)” value is 8.62 ± 0.38.

Consider “AACAGACAGAAACACACACACATATATATATATATA [CACACA_site3394]”, for which the “gcPBM binding intensity (ln)” value turned out to be 10 ± 0.41.

As to “ATATAAATAAAGAAATATATATATATATATATATAT [GTGCAC_negctrl_site668]”, the “gcPBM binding intensity (ln)” value was found to be 10.2 ± 0.88.

Turning to “AAAAATTTTAATTAGGAACACACATATATATATATA [CACACA_site9016]”, the “gcPBM binding intensity (ln)” value came to 10.1 ± 0.27.

In the case of “TGTATGAAATATATTACACACATATATAATATATAT [CACACA_site793]”, the “gcPBM binding intensity (ln)” value turned out to be 8.36 ± 0.3.

Regarding “CACAAACACCCAAACACACACACACCGACATACATA [CACACA_site4410]”, the “gcPBM binding intensity (ln)” value was 8.41 ± 0.54.

As for “ACCATACATACATACACACACACACCCATATATATA [CACACA_site2917]”, the “gcPBM binding intensity (ln)” value turned out to be 8.94 ± 0.45.

With “ATGCAATAATAATATTGTACGCATATATTTTTTACT [XGTACX_site3384]”, the “gcPBM binding intensity (ln)” value is 8.41 ± 0.3.

Consider “TATATATATACATATTGTACATGTGTATATTTTTTT [XGTACX_site361]”, for which the “gcPBM binding intensity (ln)” value was 8.93 ± 0.042.

For “AAAAATTAACAAAAGGTGCAAACAAATAGTGGTTTT [GTGCAC_site9998]”, the “gcPBM binding intensity (ln)” value is 8.865 ± 0.049.

Regarding “TCGAACATTAACATAACACACATATATATATATATA [CACACA_site2900]”, the “gcPBM binding intensity (ln)” value was determined as 10.2 ± 0.32.

As to “ATGTATATATATATATGTACATATTTTTTATATGTA [XGTACX_site441]”, the “gcPBM binding intensity (ln)” value worked out at 8.29 ± 0.25.

As to “ATGCAAATGTGCATCACACACACTAATGGGTATGTA [CACACA_site2893]”, the “gcPBM binding intensity (ln)” value is 8.39 ± 0.38.

On to “ATTTTGTTATGAAACACACACATATATATATATATA [CACACA_site3650]”, for which the “gcPBM binding intensity (ln)” value came out at 10.2 ± 0.18.

For the sequence “ATATATATATATATATGTACATAAACATATATATAT [XGTACX_site1064]”, the “gcPBM binding intensity (ln)” value amounted to 10.2 ± 0.21.

As to “AAAAGGATTTTTTATACACACACTAACTAATGTATA [CACACA_site2356]”, the “gcPBM binding intensity (ln)” value came to 8.23 ± 0.43.

Turning to “TATGTATTTTTTAAGTGTACCTATATATATATATAT [XGTACX_site7934]”, the “gcPBM binding intensity (ln)” value is 10.2 ± 0.3.

With “ATATATATATATATGTGTACATATATTAAGATATAT [XGTACX_site1065]”, the “gcPBM binding intensity (ln)” value is 10 ± 0.3.

“TATAATTGTCTTCACACACACATATATATATATATA [CACACA_site2743]”: the “gcPBM binding intensity (ln)” value turned out to be 10.2 ± 0.29.

With “AAAAAAAAAAAAAAAACACACAAACATCAAATTACT [CACACA_site6950]”, the “gcPBM binding intensity (ln)” value turned out to be 8.69 ± 0.24.

Turning to “TATATATATATATATACATGCATATATATAATATAT [TGCATGCA_site763]”, the “gcPBM binding intensity (ln)” value is 10.1 ± 0.52.

Consider “AAAAAAATTTTAAAATGTACAAATTTTAATATATAT [XGTACX_site7628]”, for which the “gcPBM binding intensity (ln)” value was 8.55 ± 0.26.
